Measured values as given in PubChem BioAssay AID376 (PDSP, 2006).
Screen size: about 2,000 compounds; about 250 (12%) were called active. Rule as the data show it: active = hERG blockade below about -20% or above about 20%; inactive = in between. Only a selection was taken, and actives are over-represented in it overall.

These compounds were tested against Voltage-gated inwardly rectifying potassium channel KCNH2 (Homo sapiens) (UniProt Q12809) (assay: modulators of KCNH2 ion channel function, cellular (AID 376;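 also: 0% = buffer alone and 100% = reference blocker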)). Details: hERG-expressing cells, channel activity single-concentration screen; concentration not given here.
Chain of Voltage-gated inwardly rectifying potassium channel KCNH2 (Homo sapiens) (Q12809 whole entry, looked up): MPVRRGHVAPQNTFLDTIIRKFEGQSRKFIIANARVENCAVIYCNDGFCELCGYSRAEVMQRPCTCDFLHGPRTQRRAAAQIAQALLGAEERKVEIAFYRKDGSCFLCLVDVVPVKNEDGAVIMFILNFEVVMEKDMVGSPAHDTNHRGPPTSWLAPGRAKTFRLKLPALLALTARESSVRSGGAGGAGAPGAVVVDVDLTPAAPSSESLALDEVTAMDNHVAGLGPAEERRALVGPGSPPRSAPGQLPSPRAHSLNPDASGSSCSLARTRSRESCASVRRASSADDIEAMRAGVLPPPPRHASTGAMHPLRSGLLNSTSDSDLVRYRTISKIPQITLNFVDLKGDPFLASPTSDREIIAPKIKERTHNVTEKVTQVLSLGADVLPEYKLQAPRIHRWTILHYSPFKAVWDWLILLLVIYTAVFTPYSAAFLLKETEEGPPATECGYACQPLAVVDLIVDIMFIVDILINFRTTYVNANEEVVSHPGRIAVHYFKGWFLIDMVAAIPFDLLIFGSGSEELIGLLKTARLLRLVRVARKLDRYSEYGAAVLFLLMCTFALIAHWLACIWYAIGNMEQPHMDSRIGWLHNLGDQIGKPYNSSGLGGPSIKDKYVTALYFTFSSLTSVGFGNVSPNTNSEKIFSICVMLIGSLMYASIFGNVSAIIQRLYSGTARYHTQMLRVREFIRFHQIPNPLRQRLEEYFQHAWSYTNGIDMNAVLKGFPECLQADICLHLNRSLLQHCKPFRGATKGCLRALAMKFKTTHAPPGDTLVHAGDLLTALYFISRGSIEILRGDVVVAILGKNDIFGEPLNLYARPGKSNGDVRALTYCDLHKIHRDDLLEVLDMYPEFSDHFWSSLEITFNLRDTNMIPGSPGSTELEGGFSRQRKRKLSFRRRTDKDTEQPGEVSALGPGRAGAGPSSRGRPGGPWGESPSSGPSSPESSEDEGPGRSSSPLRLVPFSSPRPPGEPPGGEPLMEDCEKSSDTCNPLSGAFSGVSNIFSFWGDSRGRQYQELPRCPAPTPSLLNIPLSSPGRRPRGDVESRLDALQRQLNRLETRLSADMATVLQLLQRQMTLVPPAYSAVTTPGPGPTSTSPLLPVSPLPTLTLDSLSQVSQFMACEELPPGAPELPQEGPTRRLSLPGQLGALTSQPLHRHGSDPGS

Row | SMILES | hERG blockade
1 | O=C1c2ccccc2C(=O)c2c(NC3CCCCC3)ccc(Nc3ccc(S(=O)(=O)O)cc3)c21 | 16.1% (inactive)
2 | CCCCNc1nc(SC)nc2nc[nH]c12 | 6.48% (inactive)
3 | O=C1c2cccc([N+](=O)[O-])c2C(=O)N1c1ncn[nH]1 | 24.2% (active)
4 | CC(C)(C)c1ccc(CN2CCN(C(c3ccccc3)c3ccc(Cl)cc3)CC2)cc1 (centres undefined) | 23.1% (active)
5 | Nc1nc(N)c2nn(-c3ccc(C(=O)O)cc3)nc2n1 | 14.6% (inactive)
6 | CS(=O)(=O)Nc1ccc(Nc2c3ccccc3nc3ccccc23)cc1 | 30.8% (active)
7 | CCOC(=O)Nc1nc(-c2ccccc2)c(C)s1 | 18.9% (inactive)
8 | C[N+]1(C)CCc2cc(O)c(O)cc2C1Cc1ccc(O)c(O)c1 (centres undefined) | -10.5% (inactive)
9 | CN(C)CCNS(=O)(=O)N(C)C | 6.32% (inactive)
10 | CC1=NC(C)(COC(=O)C2(C)NC(C)(CO)CO2)COC1=O (centres undefined) | -5.89% (inactive)
11 | CN(C)CCCNc1cc(O)c2c(c1O)C(=O)c1ccccc1C2=O | 42.1% (active)
12 | O=C(O)C(Sc1ccc(Cl)cc1)Sc1ccc(Cl)cc1 | -7.17% (inactive)
13 | CN(CCc1ccccn1)c1ccc2c(c1)Cc1ccccc1-2 | 20.3% (active)
14 | O=S(=O)(O)n1ccnc1 (tested in a mixture with another compound) | -15.4% (inactive)
15 | NC(=O)N=C(N)NC(=O)c1ccccc1 | -1.06% (inactive)
16 | Cc1nc2cccc([N+](=O)[O-])c2n1CCCN(C)C | 3.79% (inactive)
17 | CN(C)C1C(=O)C(C(=O)NCN2CCCC2)=C(O)C2(O)C(=O)C3=C(O)c4c(O)cccc4C(C)(O)C3CC12 (centres undefined) | 5.47% (inactive)
18 | CN(C)CCC=C1c2ccccc2Sc2ccc(Cl)cc21 | 66.2% (active)
19 | O=S(=O)(O)c1cc(O)c2c(O)c(N=Nc3cccc4ccccc34)c(S(=O)(=O)O)cc2c1 | 9.29% (inactive)
20 | CN1CC(c2ccccc2)C(O)(C2(c3ccccc3)CN(C)CC(c3ccccc3)C2=O)C(c2ccccc2)C1 (centres undefined) | 20.8% (active)
21 | CN(C)S(=O)(=O)c1ccc(Nc2ccc(O)c3c2C(=O)c2c([N+](=O)[O-])ccc(O)c2C3=O)cc1 | 64.1% (active)
22 | O=C(O)C(Cc1cn[nH]n1)=NO | 7.89% (inactive)

Row | SMILES | hERG blockade
23 | Cc1cc2c(cc1C)NC1=C(N2)OC(c2c[nH]c3ccc(COc4ccccc4)cc23)C1=O (centres undefined) | -6.35% (inactive)
24 | CCCCn1cnc2c(SC)ncnc21 | -28.3% (active)
25 | O=C(O)C1C2C=CC(O2)C1C(=O)Nc1ncccn1 (centres undefined) | -6.76% (inactive)
26 | CC(O)(CNS(=O)(=O)c1ccccc1)c1ccccc1 (centres undefined) | -5.67% (inactive)
27 | Clc1ccccc1C(Nc1cnccn1)Nc1cnccn1 | 21.5% (active)
28 | N=C(N)SC1c2ccccc2-c2cc([N+](=O)[O-])ccc21 (centres undefined) | 50.8% (active)
29 | O=S(=O)(O)c1cc(O)c2c(N=Cc3ccccc3O)cc(S(=O)(=O)O)cc2c1 | -9.52% (inactive)
30 | O=C(O)c1ccc(NS(=O)(=O)Cc2ccccc2)cc1 | 7.65% (inactive)
31 | CC(CCC(=O)O)C1CCC2C3CCC4CC(O)CCC4(C)C3CCC12C (centres undefined) | 5.62% (inactive)
32 | CC(CCC(=O)O)C(=O)O (centres undefined) | 2.86% (inactive)
33 | Nc1ccc(N=Nc2c(S(=O)(=O)O)cc3ccccc3c2S(=O)(=O)O)cc1 | 5.01% (inactive)
34 | O=c1ccnc(SCc2ccc(Cl)cc2)[nH]1 | -3.26% (inactive)
35 | Cc1ncc(CSc2ccccc2N)c(CO)c1O | -7.6% (inactive)
36 | NC1=C(O)C(=O)C(c2c[nH]c3ccc(OCc4ccccc4)cc23)O1 (centres undefined) | 12.8% (inactive)
37 | Nc1ncnc2c1ncn2CCCCC(=O)O | -16.5% (inactive)
38 | c1ccc2c(c1)C(=Nc1ccc(N=C3c4ccccc4-c4ccccc43)cc1)c1ccccc1-2 | 6.51% (inactive)
39 | O=c1[nH][nH]c(=S)c(=O)[nH]1 | 4.97% (inactive)
40 | Nc1ccccc1N=Nc1c(S(=O)(=O)O)cc2cc(S(=O)(=O)O)cc(O)c2c1O | 21.5% (active)
41 | NC1(C(=O)OCc2ccccc2)CCCC1 | 15.7% (inactive)
42 | c1ccc([P+](CC[P+](c2ccccc2)(c2ccccc2)c2ccccc2)(c2ccccc2)c2ccccc2)cc1 | 11.7% (inactive)
43 | CC(SCc1ccccc1)C(=O)O (centres undefined) | 3.31% (inactive)
44 | c1ccc2c(CN3CCN(Cc4c[nH]c5ccccc45)CC3)c[nH]c2c1 | -0.497% (inactive)

Row | SMILES | hERG blockade
45 | CC(=N[O-])C(C)=N[O-].CC(=N[O-])C(C)=N[O-].CC(=N[O-])C(C)=N[O-].CC(=N[O-])C(C)=N[O-].[Cu].[Cu] | 17.9% (inactive)
46 | CN(CC(=O)O)Cc1c(O)c(Cl)cc(Cl)c1Cl | -16.4% (inactive)
47 | O=C(NCc1cccs1)OC1CC2CCC1C2 (centres undefined) | -2.2% (inactive)
48 | OCCSCc1cc(Cl)cc(Cl)c1O | 6.93% (inactive)
49 | c1ccc2c(c1)-c1nc3ccccc3cc1C2N1CCOCC1 (centres undefined) | -9.86% (inactive)
50 | O=C(O)CC12CC3CC(CC(O)(C3)C1)C2 | -8.63% (inactive)
51 | CN(C)CC1CCCC(CN(C)C)C1=O (centres undefined) | -6% (inactive)
52 | COC(=O)C1(C)CCC(c2ccc(C)cc2)=C(CC(=O)O)C1 (centres undefined) | -13.4% (inactive)
53 | COC1C=COC2(C)Oc3c(C)c(O)c4c(O)c(c(CN(C)C)c(O)c4c3C2=O)NC(=O)C(C)=CC=CC(C)C(O)C(C)C(O)C(C)C(OC(C)=O)C1C (centres undefined) | 16.3% (inactive)
54 | CN1CCN(CC(=O)N2c3ccccc3Sc3cc4ccccc4cc32)CC1 | 52.7% (active)
55 | Nc1nc2c(ncn2C2C=CC(CO)C2)c(=O)[nH]1 (centres undefined) | 1.77% (inactive)
56 | O=C(c1cc(Br)ccc1O)c1cc(Br)ccc1O | -0.498% (inactive)
57 | COc1ccc(NCc2c(O)ccc3ccccc23)cc1 | -7.42% (inactive)
58 | NNC(=O)c1ccc(OCc2nc3ccccc3[nH]2)cc1 | 0.772% (inactive)
59 | CCOC(=O)c1c2c(n3ccccc13)C(=O)c1ccccc1C2=O | 8.67% (inactive)
60 | O=c1[nH]c(=S)[nH]c2c1CN(CCCN1CCOCC1)CN2 | 3% (inactive)
61 | COc1cc2c(cc1O)C(c1cc(O)c(O)c(OC)c1)C(O)(C(=O)O)C(CO)C2O (centres undefined) | -2.14% (inactive)
62 | Nc1ncnc2c1ncn2C1OC(C(=O)OCCO)C(O)C1O (centres undefined) | 1.37% (inactive)
63 | O=C(O)c1ccc(S(=O)(=O)N=Nc2c(O)[nH]c3ccccc23)cc1 | -4.01% (inactive)
64 | CC1CCCC2(CC[N+](C)(CCC[N+](C)(C)C)CC2)C1 (centres undefined) | 17.8% (inactive)
